# Data published in PubChem BioAssay (NCI).
# The panel holds about 79,000 compounds, 15% with a hit somewhere; the sample as a whole holds those more often. Unmarked numbers belong to inactive results. The source made the active and inactive calls. No stated cut-off is given here; in the data, active means growth inhibition above about 70%; inactive means the rest.
# Columns and labels:
# [1] = NCI Yeast Anticancer Drug Screen. Data for the rad52 strain (AID 147);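 further: 0% = growth of vehicle-treated control cultures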; settings: S. cerevisiae rad52 mutant growth inhibition, hits give high values
# Summary of the method: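 Growth of repair-deficient yeast cells was compared between compound-treated and vehicle-treated cultures to give percent inhibition.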
# [2] = NCI Yeast Anticancer Drug Screen. Data for the wt1 strain (AID 149);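 further: 0% = growth of vehicle-treated wt1 cultures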; settings: S. cerevisiae wt1 strain (SPY 50644) growth inhibition, hits give high values
# Summary of the method: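 Growth inhibition read against vehicle controls after compound exposure of the wt1 yeast strain.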
# [3] = NCI Yeast Anticancer Drug Screen. Data for the rad50EPP+ strain (AID 151);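 further: 0% = growth of vehicle-treated control cultures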; settings: S. cerevisiae rad50 mutant strain, hits give high values
# Summary of the method: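 Measured: growth inhibition of rad50EPP+ yeast. Reference: vehicle-treated controls. Screen uses strains with defined genetic alterations in DNA damage repair or cell cycle control.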
# [4] = NCI Yeast Anticancer Drug Screen. Data for the mgt1 strain (AID 153); settings: S. cerevisiae mgt1 mutant growth inhibition, hits give high values
# Summary of the method: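 Compounds were applied to mgt1 mutant yeast, and growth was then compared against vehicle-treated control cultures to give percent inhibition.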
# [5] = NCI Yeast Anticancer Drug Screen. Data for the rad50 strain (AID 155);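 further: 0% = growth of vehicle-only cultures of the same strain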; settings: S. cerevisiae rad50 strain growth inhibition, hits give high values
# Summary of the method: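 Readout: growth inhibition relative to vehicle-treated cultures. Compound exposure was carried out in a genetically defined yeast strain deficient in DNA damage repair.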
# [6] = NCI Yeast Anticancer Drug Screen. Data for the mec2-1 strain (AID 157); settings: S. cerevisiae mec2-1 strain, hits give high values
# Summary of the method: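 Compounds were applied to mec2-1 yeast cells. Their growth was then compared with that of vehicle-treated cultures to give growth inhibition.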
# [7] = NCI Yeast Anticancer Drug Screen. Data for the rad14 strain (AID 159);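 further: 0% = growth of vehicle-treated control cultures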; settings: S. cerevisiae rad14 strain growth inhibition, hits give high values
# Summary of the method: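 Growth inhibition vs vehicle controls; genetically altered yeast strain (DNA damage repair defect) treated with test compounds.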
# [8] = NCI Yeast Anticancer Drug Screen. Data for the sgs1 mgt1 strain (AID 161);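 further: 0% = growth of cultures given vehicle only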; settings: S. cerevisiae sgs1 mgt1 strain, hits give high values
# Summary of the method: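 Percent growth inhibition was derived by comparing compound-exposed mutant yeast with vehicle-exposed cultures. The strain carries alterations in DNA damage repair.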
# [9] = NCI Yeast Anticancer Drug Screen. Data for the CLN2oe strain (AID 163);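 further: 0% = growth of vehicle-only control cultures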; settings: S. cerevisiae CLN2oe strain, hits give high values
# Summary of the method: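 Cells of an engineered yeast line with disturbed cell-cycle regulation are treated with compound. Inhibition of growth is then calculated relative to the vehicle-treated reference.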
# [10] = NCI Yeast Anticancer Drug Screen. Data for the cln2 rad14 strain (AID 165);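 further: 0% = growth equal to vehicle treated cultures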; settings: S. cerevisiae cln2 rad14 strain, hits give high values
# Summary of the method: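 Strain: cln2 rad14 yeast, altered in cell cycle control and DNA damage repair. Read-out: growth inhibition vs vehicle.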
# [11] = NCI Yeast Anticancer Drug Screen. Data for the bub3 strain (AID 167); settings: S. cerevisiae bub3 mutant strain, hits give high values
# Summary of the method: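 Readout: yeast growth inhibition, expressed relative to vehicle-only wells. The test organism is a mutant strain from a panel with lesions in DNA repair or checkpoint genes.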
# [12] = NCI Yeast Anticancer Drug Screen. Data for the wt2 strain (AID 169);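 further: 0% = growth of vehicle-treated yeast cultures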; settings: S. cerevisiae wt2 strain growth inhibition, hits give high values
# Summary of the method: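 Growth of compound-treated yeast is measured and expressed as inhibition relative to vehicle-only controls.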
# [13] = NCI Yeast Anticancer Drug Screen. Data for the mlh1 strain (AID 171);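 further: 0% = growth of vehicle-treated control cultures of the same strain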; settings: S. cerevisiae mlh1 strain growth inhibition, hits give high values
# Summary of the method: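 Test agents were incubated with yeast bearing a defined DNA damage repair or cell cycle control alteration; values are growth inhibition normalised to vehicle-treated cultures.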
# [14] = NCI Yeast Anticancer Drug Screen. Data for the sgs1 strain (AID 173);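 further: 0% = growth of vehicle-only control cultures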; settings: S. cerevisiae sgs1 mutant, hits give high values
# Summary of the method: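 Strain with an altered DNA repair or cell cycle pathway exposed to compound. Growth then measured. Value = inhibition versus vehicle control.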
# [15] = NCI Yeast Anticancer Drug Screen. Data for the mlh1 rad18 strain (AID 175); settings: S. cerevisiae mlh1 rad18 strain growth inhibition, hits give high values
# Summary of the method: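 A repair-deficient yeast strain is exposed to test compound, and growth is scored relative to vehicle-treated controls.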
# [16] = NCI Yeast Anticancer Drug Screen. Data for the rad18 strain (AID 177); settings: S. cerevisiae rad18 mutant growth inhibition, hits give high values
# Summary of the method: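 DNA-repair-defective yeast; compound treatment; growth inhibition scored against vehicle.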
# [17] = at 5.0 µM (retest, dose inferred, filed as 0.5)
# [18] = at 50.0 µM (retest, dose inferred, filed as 5.0)
smiles,measurement,setting,value
CCOC(=O)/C(=C\c1ccc(C#N)cc1)C(C)=O,growth inhibition,[1]; at 1.2 µM,-40%
same,growth inhibition,[1]; at 3.7 µM,-32%
same,growth inhibition,[1]; at 11.0 µM,-4%
same,growth inhibition,[1]; at 33.0 µM,86% (active)
same,growth inhibition,[1]; at 100.0 µM,99% (active)
same,growth inhibition,[2]; at 1.2 µM,-15%
same,growth inhibition,[2]; at 3.7 µM,6%
same,growth inhibition,[2]; at 11.0 µM,9%
same,growth inhibition,[2]; at 33.0 µM,84% (active)
same,growth inhibition,[2]; at 100.0 µM,98% (active)
same,growth inhibition,[3]; at 1.2 µM,-8%
same,growth inhibition,[3]; at 3.7 µM,24%
same,growth inhibition,[3]; at 11.0 µM,40%
same,growth inhibition,[3]; at 33.0 µM,84% (active)
same,growth inhibition,[3]; at 100.0 µM,98% (active)
same,growth inhibition,[4]; at 1.2 µM,-23%
same,growth inhibition,[4]; at 3.7 µM,-4%
same,growth inhibition,[4]; at 11.0 µM,38%
same,growth inhibition,[4]; at 33.0 µM,95% (active)
same,growth inhibition,[4]; at 100.0 µM,99% (active)
same,growth inhibition,[5]; at 1.2 µM,-9%
same,growth inhibition,[5]; at 3.7 µM,7%
same,growth inhibition,[5]; [17],36%
same,growth inhibition,[5]; at 11.0 µM,31%
same,growth inhibition,[5]; at 33.0 µM,91% (active)
same,growth inhibition,[5]; [18],94% (active)
same,growth inhibition,[5]; at 50.0 µM,88.8% (active)
same,growth inhibition,[5]; at 100.0 µM,99% (active)
same,growth inhibition,[6]; at 1.2 µM,-36%
same,growth inhibition,[6]; at 3.7 µM,-27%
same,growth inhibition,[6]; [17],-11%
same,growth inhibition,[6]; at 11.0 µM,13%
same,growth inhibition,[6]; at 33.0 µM,92% (active)
same,growth inhibition,[6]; [18],98% (active)
same,growth inhibition,[6]; at 50.0 µM,81.3% (active)
same,growth inhibition,[6]; at 100.0 µM,98% (active)
same,growth inhibition,[7]; at 1.2 µM,-4%
same,growth inhibition,[7]; at 3.7 µM,1%
same,growth inhibition,[7]; at 11.0 µM,15%
same,growth inhibition,[7]; at 33.0 µM,95% (active)
same,growth inhibition,[7]; at 100.0 µM,99% (active)
same,growth inhibition,[8]; [17],25%
same,growth inhibition,[8]; [18],94% (active)
same,growth inhibition,[8]; at 50.0 µM,92% (active)
same,growth inhibition,[9]; at 1.2 µM,-20%
same,growth inhibition,[9]; at 3.7 µM,-27%
same,growth inhibition,[9]; at 11.0 µM,3%
same,growth inhibition,[9]; at 33.0 µM,87% (active)
same,growth inhibition,[9]; at 100.0 µM,99% (active)
same,growth inhibition,[10]; [17],13%
same,growth inhibition,[10]; [18],94% (active)
same,growth inhibition,[10]; at 50.0 µM,38.2%
same,growth inhibition,[11]; at 1.2 µM,1%
same,growth inhibition,[11]; at 3.7 µM,3%
same,growth inhibition,[11]; [17],29%
same,growth inhibition,[11]; at 11.0 µM,58%
same,growth inhibition,[11]; at 33.0 µM,98% (active)
same,growth inhibition,[11]; [18],99% (active)
same,growth inhibition,[11]; at 50.0 µM,81.2% (active)
same,growth inhibition,[11]; at 100.0 µM,99% (active)
same,growth inhibition,[12]; at 1.2 µM,-37%
same,growth inhibition,[12]; at 3.7 µM,-18%
same,growth inhibition,[12]; at 11.0 µM,18%
same,growth inhibition,[12]; at 33.0 µM,93% (active)
same,growth inhibition,[12]; at 100.0 µM,99% (active)
same,growth inhibition,[13]; at 1.2 µM,0%
same,growth inhibition,[13]; at 3.7 µM,26%
same,growth inhibition,[13]; at 11.0 µM,69%
same,growth inhibition,[13]; at 33.0 µM,98% (active)
same,growth inhibition,[13]; at 100.0 µM,98% (active)
same,growth inhibition,[14]; at 1.2 µM,-18%
same,growth inhibition,[14]; at 3.7 µM,-6%
same,growth inhibition,[14]; at 11.0 µM,25%
same,growth inhibition,[14]; at 33.0 µM,93% (active)
same,growth inhibition,[14]; at 100.0 µM,98% (active)
same,growth inhibition,[15]; [17],-9%
same,growth inhibition,[15]; [18],97% (active)
same,growth inhibition,[15]; at 50.0 µM,90% (active)
same,growth inhibition,[16]; at 1.2 µM,-30%
same,growth inhibition,[16]; at 3.7 µM,7%
same,growth inhibition,[16]; at 11.0 µM,23%
same,growth inhibition,[16]; at 33.0 µM,88% (active)
same,growth inhibition,[16]; at 100.0 µM,98% (active)
